Data taken from PubChem BioAssay (EPA / NIEHS).
Values joined by “and” are separate entries in the source; they are usually repeats but may differ in a detail not shown here. Equal values may be shown once. Results filed as inconclusive are left out. Active and inactive are the calls of the source. How the source made its calls: active means hit-call score of the fitted dose curve at least 0.9, where 1 is the maximum; inconclusive means response in the unintended direction; inactive means score below 0.9.

Key:
[1] = target: Retinoic acid receptor alpha (Homo sapiens) (UniProt P10276); test: NVS_NR_hRARa_Agonist: NovaScreen (NVS) Nuclear Receptor Binding Assay for human Retinoic Acid Alpha Receptor Agonism (RAR) (AID 2283361)
Chain of Retinoic acid receptor alpha (Homo sapiens) (P10276 whole entry, looked up): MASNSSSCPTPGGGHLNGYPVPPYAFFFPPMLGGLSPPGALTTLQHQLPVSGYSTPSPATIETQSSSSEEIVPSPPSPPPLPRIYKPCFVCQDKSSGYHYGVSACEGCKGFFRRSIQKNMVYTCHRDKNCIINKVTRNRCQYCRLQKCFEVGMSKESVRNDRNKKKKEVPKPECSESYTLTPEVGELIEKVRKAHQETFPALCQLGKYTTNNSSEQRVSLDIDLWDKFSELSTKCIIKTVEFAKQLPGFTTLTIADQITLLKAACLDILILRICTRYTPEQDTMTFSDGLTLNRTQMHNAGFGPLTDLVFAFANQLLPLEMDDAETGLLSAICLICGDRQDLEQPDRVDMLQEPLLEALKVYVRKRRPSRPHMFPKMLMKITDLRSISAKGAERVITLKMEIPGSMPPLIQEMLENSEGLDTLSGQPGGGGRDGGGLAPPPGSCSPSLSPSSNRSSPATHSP
Summary of the method: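 Cell-free TR-FRET binding readout with extracted receptor protein, read 2 hours after dosing; gain-of-signal fitted relative to DMSO. Screened in duplicate at 25 uM, actives then run in concentration-response.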

[2] = target: Estrogen receptor beta (Homo sapiens) (UniProt Q92731); test: OT_ER_ERbERb_0480: Odyssey Thera (OT) 8-hour HEK293T Protein-Complementation Assay for Estrogen Receptor-beta/-beta Homodimer (AID 2283357);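 further: active means signal gain over DMSO baseline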
Chain of Estrogen receptor beta (Homo sapiens) (Q92731 whole entry, looked up, the tested form may be a part): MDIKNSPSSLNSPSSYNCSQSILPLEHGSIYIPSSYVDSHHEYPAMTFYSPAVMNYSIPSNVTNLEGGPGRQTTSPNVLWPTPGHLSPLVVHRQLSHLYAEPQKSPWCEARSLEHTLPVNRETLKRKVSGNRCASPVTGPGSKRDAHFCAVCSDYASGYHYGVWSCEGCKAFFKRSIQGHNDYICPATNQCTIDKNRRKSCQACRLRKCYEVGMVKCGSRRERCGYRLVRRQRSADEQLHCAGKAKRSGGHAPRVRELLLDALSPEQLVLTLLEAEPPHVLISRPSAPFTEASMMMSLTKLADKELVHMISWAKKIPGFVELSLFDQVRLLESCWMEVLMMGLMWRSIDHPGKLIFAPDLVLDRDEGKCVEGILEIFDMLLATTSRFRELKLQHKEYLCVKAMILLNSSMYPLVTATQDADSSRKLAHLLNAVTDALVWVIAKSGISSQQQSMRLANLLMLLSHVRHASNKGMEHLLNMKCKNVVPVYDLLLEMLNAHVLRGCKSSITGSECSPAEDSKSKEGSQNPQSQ
Summary of the method: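 Fluorescence intensity, nuclear for agonists and nuclear plus cytoplasmic for antagonists, was quantified by laser scanning cytometry versus vehicle after 8 h treatment. The cells were HEK293T stably carrying ER beta LBD fragment-complementation partners.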

PGR (gene 5241) = PGR (gene 5241) (UniProt P06401); test: NVS_NR_hPR: NovaScreen (NVS) Nuclear Receptor Binding Assay for human Progestron Receptor (PR) (AID 2283360);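 further: active means loss of bound radioligand signal versus DMSO baseline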
Chain of PGR (gene 5241) (P06401 whole entry, looked up): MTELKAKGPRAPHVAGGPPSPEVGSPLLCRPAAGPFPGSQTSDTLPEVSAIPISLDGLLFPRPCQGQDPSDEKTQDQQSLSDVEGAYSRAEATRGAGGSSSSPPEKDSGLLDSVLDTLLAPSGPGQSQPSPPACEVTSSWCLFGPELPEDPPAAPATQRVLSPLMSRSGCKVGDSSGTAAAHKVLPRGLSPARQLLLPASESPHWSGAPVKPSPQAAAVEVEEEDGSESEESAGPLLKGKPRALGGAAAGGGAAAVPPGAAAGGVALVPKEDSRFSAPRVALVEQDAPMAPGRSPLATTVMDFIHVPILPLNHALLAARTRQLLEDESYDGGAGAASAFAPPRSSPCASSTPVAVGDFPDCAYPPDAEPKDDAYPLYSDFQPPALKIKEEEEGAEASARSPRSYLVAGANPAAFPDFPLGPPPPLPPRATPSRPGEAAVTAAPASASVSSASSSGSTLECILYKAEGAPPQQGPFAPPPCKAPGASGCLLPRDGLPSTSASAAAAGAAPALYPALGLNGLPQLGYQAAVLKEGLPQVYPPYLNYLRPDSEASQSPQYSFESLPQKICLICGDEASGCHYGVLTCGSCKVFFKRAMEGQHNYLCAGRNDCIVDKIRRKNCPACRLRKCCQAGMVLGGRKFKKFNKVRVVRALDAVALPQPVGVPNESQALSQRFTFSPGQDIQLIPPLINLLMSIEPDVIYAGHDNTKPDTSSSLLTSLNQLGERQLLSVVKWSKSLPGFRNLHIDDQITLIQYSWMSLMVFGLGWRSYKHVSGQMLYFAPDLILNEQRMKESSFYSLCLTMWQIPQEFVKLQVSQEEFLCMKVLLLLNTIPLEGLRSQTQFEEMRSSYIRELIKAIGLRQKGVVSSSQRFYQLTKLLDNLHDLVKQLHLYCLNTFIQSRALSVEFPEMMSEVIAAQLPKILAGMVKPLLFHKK
Summary of the method: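 Cell-free radioligand binding using receptor protein extracted from T47D cells, read by scintillation counting 18 hours after dosing. Loss of signal relative to DMSO baseline indicates displacement; primary screen single concentration 25 uM in duplicate, actives followed in concentration series.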

[3] = target: Nuclear receptor subfamily 1 group I member 2 (Homo sapiens) (UniProt O75469); test: NVS_NR_hPXR: NovaScreen (NVS) Nuclear Receptor Binding Assay for human Pregnane X Receptor (PXR) (AID 2283365);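 further: a drop in FRET signal versus DMSO baseline means the compound binds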
Chain of Nuclear receptor subfamily 1 group I member 2 (Homo sapiens) (O75469 whole entry, looked up): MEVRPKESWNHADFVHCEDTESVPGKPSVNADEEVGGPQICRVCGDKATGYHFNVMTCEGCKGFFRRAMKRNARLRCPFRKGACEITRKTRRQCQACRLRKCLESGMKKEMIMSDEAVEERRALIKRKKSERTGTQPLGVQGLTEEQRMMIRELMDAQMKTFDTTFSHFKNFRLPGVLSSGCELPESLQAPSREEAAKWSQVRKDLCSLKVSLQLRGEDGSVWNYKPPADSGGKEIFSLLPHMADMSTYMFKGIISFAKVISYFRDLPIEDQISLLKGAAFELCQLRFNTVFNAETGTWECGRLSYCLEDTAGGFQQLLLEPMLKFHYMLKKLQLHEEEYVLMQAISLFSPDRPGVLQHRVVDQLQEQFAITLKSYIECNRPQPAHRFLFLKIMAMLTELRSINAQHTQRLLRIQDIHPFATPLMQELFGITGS
Summary of the method: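 Binding was measured by time-resolved fluorescence resonance energy transfer after a 2 h exposure of extracted human PXR protein without cells. Compounds were first tested at 25 uM in duplicate, with concentration series for actives; DMSO defined baseline.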

[4] = target: Peroxisome proliferator-activated receptor gamma (Homo sapiens) (UniProt P37231); test: NVS_NR_hPPARg: NovaScreen (NVS) Nuclear Receptor Binding Assay for human Peroxisome Proliferator-activated Receptor gamma (PPARg) (AID 2283370)
Chain of Peroxisome proliferator-activated receptor gamma (Homo sapiens) (P37231 whole entry, looked up): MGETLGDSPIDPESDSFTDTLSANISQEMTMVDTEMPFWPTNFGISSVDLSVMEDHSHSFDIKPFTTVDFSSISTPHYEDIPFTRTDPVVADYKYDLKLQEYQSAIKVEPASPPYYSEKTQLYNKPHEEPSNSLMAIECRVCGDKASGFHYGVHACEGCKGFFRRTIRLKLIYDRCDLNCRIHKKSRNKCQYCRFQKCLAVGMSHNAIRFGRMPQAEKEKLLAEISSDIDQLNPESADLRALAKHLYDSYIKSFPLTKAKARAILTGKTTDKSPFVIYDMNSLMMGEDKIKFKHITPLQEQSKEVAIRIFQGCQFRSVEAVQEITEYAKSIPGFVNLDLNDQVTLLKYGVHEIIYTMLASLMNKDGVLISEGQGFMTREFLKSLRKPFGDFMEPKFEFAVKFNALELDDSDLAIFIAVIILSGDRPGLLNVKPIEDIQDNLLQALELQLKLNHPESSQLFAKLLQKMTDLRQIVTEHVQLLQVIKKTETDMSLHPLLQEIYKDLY
Summary of the method: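 Fluorescence polarization measures competitive binding to extracted PPARg in a cell-free format. Reading is taken at 2 h; activity is signal loss relative to DMSO. Screening at 25 uM in duplicate preceded confirmatory dose series.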

[5] = target: human Adenosine Transporter (Adot), SLC29A1 (gene 2030) (UniProt Q99808); test: NVS_TR_hAdoT: NovaScreen (NVS) Transporter Assay for human Adenosine Transporter (Adot) (AID 2283368)
Chain of human Adenosine Transporter (Adot), SLC29A1 (gene 2030) (Q99808 whole entry, looked up): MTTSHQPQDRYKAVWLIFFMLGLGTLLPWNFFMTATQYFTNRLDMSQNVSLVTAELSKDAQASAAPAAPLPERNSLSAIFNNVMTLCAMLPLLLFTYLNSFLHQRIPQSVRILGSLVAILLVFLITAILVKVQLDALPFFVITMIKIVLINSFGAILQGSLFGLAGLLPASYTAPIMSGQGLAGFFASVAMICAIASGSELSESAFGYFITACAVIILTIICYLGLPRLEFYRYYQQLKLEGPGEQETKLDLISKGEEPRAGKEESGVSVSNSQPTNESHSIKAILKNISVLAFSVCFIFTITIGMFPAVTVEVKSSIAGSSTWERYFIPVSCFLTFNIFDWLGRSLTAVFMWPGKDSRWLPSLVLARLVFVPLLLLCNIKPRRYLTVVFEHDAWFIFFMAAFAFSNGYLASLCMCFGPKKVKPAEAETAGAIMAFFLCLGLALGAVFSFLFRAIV
Summary of the method: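 U937-derived membranes, cell-free radioligand binding, filter scintillation 1 h after dosing. 25 uM duplicate screen; hits (e.g. 30% inhibition) run in concentration-response up to 50 uM; loss of signal versus DMSO.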

[6] = target: Estrogen receptor (Homo sapiens) + Estrogen receptor beta (Homo sapiens) (UniProt P03372+Q92731); test: OT_ER_ERaERb_1440: Odyssey Thera (OT) 24-hour HEK293T Protein-Complementation Assay for Estrogen Receptor-alpha/-beta Homodimer (AID 2283356);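 further: heteromer of ER alpha and ER beta binding domains; hits raise reporter fluorescence and both agonists and antagonists give an increase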
Summary of the method: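 Heterodimerisation of ERα (aa 310-547) and ERβ (aa 263-489) ligand binding domains was tracked as fluorescence gain in stably transfected HEK293T cells following 24 h dosing, normalised to DMSO controls.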

[7] = target: guinea pig Sigma Receptor, Non-selective Binding, SIGMAR1 (gene 100135589) (UniProt Q60492); test: NVS_OR_gSIGMA_NonSelective: NovaScreen (NVS) Nuclear Receptor Binding Assay for guinea pig Sigma Receptor, Non-selective Binding (AID 2283367)
Chain of guinea pig Sigma Receptor, Non-selective Binding, SIGMAR1 (gene 100135589) (Q60492 whole entry, looked up): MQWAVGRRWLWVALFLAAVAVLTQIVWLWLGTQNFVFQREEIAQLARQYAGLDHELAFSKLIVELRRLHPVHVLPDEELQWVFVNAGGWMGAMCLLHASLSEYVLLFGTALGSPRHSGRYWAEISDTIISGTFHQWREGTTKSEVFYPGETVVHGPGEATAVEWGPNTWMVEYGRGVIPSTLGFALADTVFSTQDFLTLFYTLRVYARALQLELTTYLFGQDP
Summary of the method: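 Radioligand displacement on guinea pig brain membranes, read by filter-based scintillation counting 1 h after dosing. Loss of signal versus DMSO; initial duplicate single-point screen at 25 uM, actives followed in concentration series.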

[8] = tested on: guinea pig Dopamine Transporter (DAT), gene 100714898; test: NVS_TR_gDAT: NovaScreen (NVS) Transporter Assay for guinea pig Dopamine Transporter (DAT) (AID 2283369);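 further: active compounds lower bound radioligand signal relative to DMSO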
Summary of the method: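 Test chemicals were incubated 2 h with guinea pig striatal membranes and a radioligand; bound label was separated by filtration and counted. Screening ran at 25 uM, followed by concentration-response testing to a 50 uM maximum.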

[9] = target: rat Serotonin Transporter (SERT), Slc6a4 (gene 25553) (UniProt P31652); test: NVS_TR_rSERT: NovaScreen (NVS) Transporter Assay for rat Serotonin Transporter (SERT) (AID 2283375)
Summary of the method: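 Steps: rat forebrain membranes dosed with chemical (25 uM duplicate primary; concentration series for actives); 1 h incubation; labelled ligand bound, filtered, counted by scintillation. Activity scored as signal loss vs DMSO.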

[10] = target: Glucocorticoid receptor (Homo sapiens) (UniProt P04150); test: NVS_NR_hGR: NovaScreen (NVS) Nuclear Receptor Binding Assay for human Glucocorticoid Receptor (GR) (AID 2283363);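 on AC50: activity is loss of specific radioligand binding signal relative to DMSO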
Chain of Glucocorticoid receptor (Homo sapiens) (P04150 whole entry, looked up): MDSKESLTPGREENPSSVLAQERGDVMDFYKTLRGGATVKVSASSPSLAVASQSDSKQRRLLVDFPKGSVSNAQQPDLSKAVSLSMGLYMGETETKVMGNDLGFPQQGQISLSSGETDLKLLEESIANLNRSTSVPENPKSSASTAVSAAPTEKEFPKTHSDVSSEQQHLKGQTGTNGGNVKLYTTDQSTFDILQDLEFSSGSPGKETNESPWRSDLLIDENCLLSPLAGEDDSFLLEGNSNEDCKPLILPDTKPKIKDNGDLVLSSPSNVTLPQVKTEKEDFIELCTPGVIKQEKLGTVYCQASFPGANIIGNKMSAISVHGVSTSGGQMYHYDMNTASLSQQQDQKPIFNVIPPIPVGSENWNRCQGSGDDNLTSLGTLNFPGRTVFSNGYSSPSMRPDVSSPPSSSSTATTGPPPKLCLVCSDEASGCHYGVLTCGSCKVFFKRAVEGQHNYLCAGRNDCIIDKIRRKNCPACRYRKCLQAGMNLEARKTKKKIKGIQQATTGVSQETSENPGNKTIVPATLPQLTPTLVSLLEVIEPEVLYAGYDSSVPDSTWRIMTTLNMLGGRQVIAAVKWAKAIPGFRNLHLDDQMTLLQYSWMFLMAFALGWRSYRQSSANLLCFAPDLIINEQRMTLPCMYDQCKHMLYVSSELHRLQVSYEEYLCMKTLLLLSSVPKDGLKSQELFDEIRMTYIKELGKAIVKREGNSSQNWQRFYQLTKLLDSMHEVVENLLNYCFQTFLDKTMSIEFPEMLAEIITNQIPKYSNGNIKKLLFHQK
Summary of the method: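 Cell-free radioligand displacement assay on extracted human GR, read 16 h after dosing by filter-based scintillation counting. Screened in duplicate at 25 uM, then concentration series for actives; loss of signal versus DMSO baseline.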

[11] = target: human Serotonin Transporter (SERT), SLC6A4 (gene 6532) (UniProt P31645); test: NVS_TR_hSERT: NovaScreen (NVS) Transporter Assay for human Serotonin Transporter (SERT) (AID 2283372)
Summary of the method: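 Radioligand binding to native SERT in human platelet membranes, read by filter-based scintillation counting 1 h after dosing. Primary screen in duplicate at 25 uM; actives followed up in concentration series; loss of signal versus DMSO baseline.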

[12] = target: human Dopamine Transporter (DAT), SLC6A3 (gene 6531) (UniProt Q01959); test: NVS_TR_hDAT: NovaScreen (NVS) Transporter Assay for human Dopamine Transporter (DAT) (AID 2283374);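 further: activity means loss of bound radioligand signal relative to DMSO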
Chain of human Dopamine Transporter (DAT), SLC6A3 (gene 6531) (Q01959 whole entry, looked up): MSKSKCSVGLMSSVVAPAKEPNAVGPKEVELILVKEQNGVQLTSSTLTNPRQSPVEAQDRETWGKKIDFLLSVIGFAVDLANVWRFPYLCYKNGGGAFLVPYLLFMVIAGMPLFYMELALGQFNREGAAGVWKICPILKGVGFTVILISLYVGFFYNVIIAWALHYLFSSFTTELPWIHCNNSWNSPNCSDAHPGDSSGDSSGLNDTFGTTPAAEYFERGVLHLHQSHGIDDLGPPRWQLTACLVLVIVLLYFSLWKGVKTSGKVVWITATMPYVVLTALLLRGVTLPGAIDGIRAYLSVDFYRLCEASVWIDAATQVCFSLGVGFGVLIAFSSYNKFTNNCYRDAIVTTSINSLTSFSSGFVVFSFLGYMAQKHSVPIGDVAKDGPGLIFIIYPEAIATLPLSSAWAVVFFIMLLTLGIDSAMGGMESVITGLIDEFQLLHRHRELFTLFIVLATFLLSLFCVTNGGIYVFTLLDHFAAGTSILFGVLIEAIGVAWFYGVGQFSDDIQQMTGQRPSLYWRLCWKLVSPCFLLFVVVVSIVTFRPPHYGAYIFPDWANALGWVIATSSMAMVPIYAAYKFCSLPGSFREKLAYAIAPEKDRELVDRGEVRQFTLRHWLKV
Summary of the method: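 Cell-free radioligand displacement binding at human DAT, 1 h after dosing, with filtration and scintillation counting. Primary screen in duplicate at 25 uM, actives then in concentration series. Loss of bound signal versus DMSO scored.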

O=C(OCCCCCCOC(=O)c1ccccc1)c1ccccc1 was tested, and the outcome [1] was “inactive”.

In the case of CC1(C)NC(=O)N(c2ccc([N+](=O)[O-])c(C(F)(F)F)c2)C1=O, the outcome [2] is reported as “inactive”, the AC50 (PGR (gene 5241)) is reported as 15.7 µM (active) and the outcome [3] is reported as “inactive”. For the same compound, the outcome [4] was “inactive”.

In the case of Cc1oc2c(NC(=O)c3c(Cl)cccc3Cl)cccc2c1C(C)(C)O, the AC50 [5] is reported as 25 µM (active) and the outcome [4] is reported as “inactive”.

COc1cccc([C@H](O)C2CCN(CCc3ccc(F)cc3)CC2)c1OC was tested, and the outcome [6] was “inactive”, the outcome [2] was “inactive” and the AC50 [7] was 0.29 µM (active). The AC50 [8] was 19.9 µM (active) and the AC50 [9] was 8.09 µM (active).

For COc1ccc2cc(S(=O)(=O)N[C@H](CC(=O)N[C@H](Cc3ccc(CN4[C@H](C)CCC[C@@H]4C)cc3)C(=O)N(C)C(C)C)c3ccc4c(c3)OCO4)ccc2c1, the outcome [10] was “inactive”, the AC50 [7] was 1.74 µM (active) and the AC50 [5] was 9.24 µM (active). For the same compound, the AC50 [8] was 13.9 µM (active), the outcome [11] was “inactive” and the AC50 [12] was 12.1 µM (active).

In the case of c1ccc2n[nH]nc2c1, the outcome [2] is reported as “inactive” and the outcome [4] is reported as “inactive”.

In the case of c1ccc(C[n+]2cccc3ccccc32)cc1, the outcome [6] is reported as “inactive”, the outcome [2] is reported as “inactive” and the AC50 [7] is reported as 8.14 µM (active). For the same compound, the AC50 [8] was 10.1 µM (active), the AC50 [12] was 9.52 µM (active) and the AC50 [9] was 6.24 µM (active).

With CC/C(=C(/CC)c1ccc(O)cc1)c1ccc(O)cc1 the outcome (PGR (gene 5241)) was “inactive”, the AC50 [10] was 177 nM (active) and 162 nM (active) and 1.27 µM (active) and the AC50 [5] was 17.6 µM (active). For the same compound, the AC50 [12] was 16.2 µM (active).

In the case of CC[C@H](NC(=O)c1cc(F)ccc1NS(=O)(=O)c1cccc2cccnc12)c1ccccc1, the outcome [6] is reported as “inactive”, the outcome [2] is reported as “inactive” and the outcome [4] is reported as “inactive”.

CCCCCCCC[Si](OCC)(OCC)OCC was tested, and the outcome [2] was “inactive”, the outcome [3] was “inactive” and the outcome [4] was “inactive”.

In the case of CC(C)(C)c1csc(-c2cc3cc(OCc4ccccc4CC(=O)O)ccc3o2)n1, the outcome [6] is reported as “inactive”, the outcome [2] is reported as “inactive” and the AC50 [4] is reported as 0.00229 µM (active).

For CC(C)(C)c1cc(/C=C2\SC(N)=NC2=O)cc(C(C)(C)C)c1O, the outcome (PGR (gene 5241)) was “inactive”.

With O=c1[nH]sc2ccccc12 the outcome [6] was “inactive”, the outcome [2] was “inactive” and the AC50 [5] was 17.2 µM (active). The AC50 [8] was 40.5 µM (active) and the AC50 [12] was 21.4 µM (active).

CCN(CC)C(=O)c1cc(S(=O)(=O)Cc2ccccc2)c(N2CCC(c3ccccc3)CC2)cc1N(CC)CCN(C)C was tested, and the outcome [2] was “inactive”, the outcome [1] was “inactive” and the AC50 [10] was 14.2 µM (active). For the same compound, the AC50 [3] was 15.4 µM (active), the AC50 [7] was 6.21 µM (active) and the AC50 [8] was 6.53 µM (active). The AC50 [12] was 5.63 µM (active).

With CC(=O)N1CCN(c2ccc(OC[C@H]3CO[C@](Cn4ccnc4)(c4ccc(Cl)cc4Cl)O3)cc2)CC1 the outcome [2] was “inactive” and the AC50 [12] was 11.2 µM (active).
